Assay [1] is described as follows: NCI Yeast Anticancer Drug Screen. Data for the rad50 strain (AID 155).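 Note: 0% = growth of vehicle-only cultures of the same strain.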 The conditions noted are these: S. cerevisiae rad50 strain growth inhibition; at 50.0 µM; active compounds read high. The method, boiled down:
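DNA repair mutant yeast, compound exposure, growth read-out; inhibition is taken relative to vehicle.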

Assay [2] in a line: NCI Yeast Anticancer Drug Screen. Data for the mec2-1 strain (AID 157). To be noted: S. cerevisiae mec2-1 strain, at 50.0 µM, active compounds read high. The method, boiled down:
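Cells of the genetically defined mec2-1 yeast strain are incubated with test compound. Inhibition of growth is calculated against vehicle-treated controls.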

Assay [3] in a line: NCI Yeast Anticancer Drug Screen. Data for the sgs1 mgt1 strain (AID 161).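 Note: 0% = growth of cultures given vehicle only.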 The conditions noted are these: S. cerevisiae sgs1 mgt1 strain, at 50.0 µM, active compounds read high. The method, boiled down:
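Read-out: growth inhibition vs vehicle controls. Cells: mutant yeast strain deficient in DNA damage repair.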

Assay [4] in a line: NCI Yeast Anticancer Drug Screen. Data for the cln2 rad14 strain (AID 165).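 Note: 0% = growth equal to vehicle treated cultures.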 To be noted: S. cerevisiae cln2 rad14 strain, at 50.0 µM, active compounds read high. An outline of the steps:
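The screen exposed genetically defined yeast (cln2 rad14) to test compounds and scored growth inhibition relative to vehicle-treated controls.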

Assay [5] in a line: NCI Yeast Anticancer Drug Screen. Data for the bub3 strain (AID 167). The conditions noted are these: S. cerevisiae bub3 mutant strain, at 50.0 µM, active compounds read high. The method, boiled down: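 In this screen, a yeast mutant lacking normal mitotic checkpoint function is challenged with compound. Relative growth versus vehicle gives the inhibition value.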
Assay [6] in a line: NCI Yeast Anticancer Drug Screen. Data for the mlh1 rad18 strain (AID 175). To be noted: S. cerevisiae mlh1 rad18 strain growth inhibition; at 50.0 µM; active compounds read high. The method, boiled down: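 Compound-treated yeast growth, normalised to vehicle controls. Strain bears defined DNA repair mutations.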

The panel holds about 79,000 compounds, 15% with a hit somewhere; the sample as a whole holds those more often. Values without a mark were called inactive. Calls of active or inactive are those of the source. Cut-off read from the data, not from the text of the source: active = growth inhibition above about 70%; inactive = the rest. *1 amine or outer side, *2 acyl side, *3 side chain or, on linkers, in order; H or OH if unused. Where a SMILES comes first, the peptide text is derived from it. [ ]: non-standard residue; d: D form. X12 = NC(N)=NCC(O)CC(N[*:1])C(=O)[*:2]; Orn = NCCC[CH](N)C(=O)O

`CCc1nnc(CC)n1N`: the growth inhibition in assay [1] is 46.2%; in assay [2], -7.05%; in assay [3], 41.8%; in assay [4], -10.6%; in assay [5], 16.4%; in assay [6] it was 38.2%.
On to `CC(=O)N(C(C)=O)c1cc2c3c(c1)CCCN3CCC2`, for which the growth inhibition in assay [1] was 2.2%; in assay [2], -40.8%; in assay [3], -22.1%; in assay [4], -36.8%; in assay [5], -16.1%; in assay [6], -1.6%.
`Cc1ccccc1C(=O)N1CCOCC1`: the growth inhibition in assay [1] was -10.9%; in assay [2], 3.7%; in assay [3] it was -0.1%; in assay [4], -13.4%; in assay [5] it was 16.1%; in assay [6] it was 21.4%.
`O=S(=O)(O)c1ccccc1/C=N\N=C\c1ccccc1S(=O)(=O)O`: the growth inhibition in assay [1] is 10.8%; in assay [2], 1.85%; in assay [3], 11.7%; in assay [4], 17.4%; in assay [5] it was -6.4%; in assay [6] it was 12.8%.
As to `COc1cc(CO)c(CC(=O)NCCCc2ccccc2)cc1OC`, the growth inhibition in assay [1] was 37.8%; in assay [2], -44.5%; in assay [3], -12.5%; in assay [4], -2.85%; in assay [5], -14.2%; in assay [6] it was -47.5%.
As to `COc1cc(NS(=O)(=O)c2ccccc2)c2nc3ccc(Cl)cc3nc2c1`, the growth inhibition in assay [1] was 3.6%; in assay [2], -8.4%; in assay [3] it was -25.1%; in assay [4] it was 3.3%; in assay [5], -7.25%; in assay [6], 12.3%.
Turning to `O=C(O)C(Nc1ccc(Cc2ccc(NC(C(=O)O)c3ccccc3)cc2)cc1)c1ccccc1` (stereo not drawn), the growth inhibition in assay [1] is 94% (active); in assay [2], 86% (active); in assay [3], 92% (active); in assay [4], -4.5%; in assay [5], 37.7%; in assay [6], 90% (active).
`C[N+]1(C)C2Cc3ccccc3C1Cc1ccccc12`: the growth inhibition in assay [1] is -1.7%; in assay [2] it was -11.6%; in assay [3], 11.4%; in assay [4], 10.4%; in assay [5], 3.75%; in assay [6], -57%.
As to `CC(=O)NC1C(O)OC(COCc2ccccc2)C(OCc2ccccc2)C1OCc1ccccc1` (stereo not drawn), the growth inhibition in assay [1] was 6.9%; in assay [2] it was -1.8%; in assay [3] it was -10.4%; in assay [4] it was 7.25%; in assay [5] it was -5.35%; in assay [6], -15.1%.
Take `O=C(O)c1c[nH]c2cc(OCc3ccc(Br)cc3)ccc2c1=O`: the growth inhibition was 13.8% in assay [1]; 0.65% in assay [2]; -1.85% in assay [3]; 6.9% in assay [4]; 2.5% in assay [5]; 9.45% in assay [6].
For the compound `C=C(C)S(=O)(=O)c1ccc(C)cc1`, the growth inhibition in assay [1] was 11.3%; in assay [2], -16.4%; in assay [3], -5.7%; in assay [4] it was -15.3%; in assay [5] it was 12%; in assay [6] it was 11.8%.
With `Br/C=C\Br`, the growth inhibition was -2.85% in assay [1]; 0.15% in assay [2]; -7.45% in assay [3]; 28.6% in assay [4]; -12.8% in assay [5]; 5.35% in assay [6].
Turning to `O=S(=O)(O)c1cc2cc(S(=O)(=O)O)c(O)cc2cc1O`, the growth inhibition in assay [1] was -20.6%; in assay [2] it was -7.55%; in assay [3], -1.35%; in assay [4], 3.55%; in assay [5], -0.25%; in assay [6], -7.9%.
For the compound `O=NC1CC=CC1Cl` (stereo not drawn), the growth inhibition is 18.6% in assay [1]; 0.1% in assay [2]; 0.65% in assay [3]; 9.5% in assay [4]; -8.1% in assay [5]; 22.2% in assay [6].
As to `C(=N\c1oc(-c2ccccc2)nc1SCc1ccccc1)/c1ccccc1`, the growth inhibition was 2.75% in assay [1]; 11.2% in assay [2]; 23.1% in assay [3]; -19.8% in assay [4]; 7.3% in assay [5]; 25.9% in assay [6].
On to `CCCCNCC(=O)Nc1ccc(C(=O)OC(C)C)cc1`, for which the growth inhibition is -1.9% in assay [1]; -18.1% in assay [2]; -5.95% in assay [3]; -35.3% in assay [4]; 10.8% in assay [5]; -1.75% in assay [6].
For the compound `COc1cccc(CNc2ncnc3nc[nH]c23)c1`, the growth inhibition is 16.5% in assay [1]; 1.85% in assay [2]; 14.7% in assay [3]; 4% in assay [4]; -3.85% in assay [5]; 24.6% in assay [6].
Turning to `CC1CN(C(=O)Nc2ccc([N+](=O)[O-])cc2)CC(C)O1` (stereo not drawn), the growth inhibition in assay [1] was -16.1%; in assay [2], -36.5%; in assay [3], 13.7%; in assay [4], 3.5%; in assay [5] it was -3.65%; in assay [6] it was 6.25%.
As to `CCOC(Nc1ccc(Cl)cc1Cl)C(=O)c1ccccc1` (stereo not drawn), the growth inhibition in assay [1] is 8.65%; in assay [2], 6.05%; in assay [3] it was -2.8%; in assay [4] it was 1.85%; in assay [5], 11.8%; in assay [6] it was 1.8%.
Turning to `Cc1ccccc1CN(C)CCCO`, the growth inhibition in assay [1] was 4.1%; in assay [2], -13%; in assay [3] it was -16.8%; in assay [4], -16.1%; in assay [5] it was -3.85%; in assay [6] it was 1.05%.
Consider `c1ccc(Cc2ccc3ccccc3c2)cc1`, for which the growth inhibition in assay [1] was 35.3%; in assay [2], 14.6%; in assay [3] it was 11.8%; in assay [4], -26.6%; in assay [5], 12.2%; in assay [6] it was 50.2%.
`CN(C)CCCc1c2ccccc2nc2ccc(Cl)cc12`: the growth inhibition in assay [1] was 12.5%; in assay [2], 4.5%; in assay [3] it was -10%; in assay [4] it was -2.65%; in assay [5], 2.65%; in assay [6], 26.5%.
On to `Cc1ccc2nc(-c3ccc(-c4nc5ccc(C)cc5o4)c(O)c3)oc2c1`, for which the growth inhibition is -36.3% in assay [1]; -14.4% in assay [2]; -27.1% in assay [3]; 2.95% in assay [4]; -17.2% in assay [5]; -24.8% in assay [6].
For the compound `CC(O)C(NC(=O)C(CCCN)NC(=O)C(CC(O)CN=C(N)N)NC(=O)C(N)CCCN=C(N)N)C(=O)NC(CCCN)C(=O)NC(CC(O)CN=C(N)N)C(=O)NC(Cc1ccc(O)cc1)C(=O)O` (stereo not drawn) (H-R[X12][Orn]T[Orn][X12]Y-OH; configuration not given here), the growth inhibition in assay [1] is -0.15%; in assay [2], -19.4%; in assay [3], -4.1%; in assay [4], 15.1%; in assay [5], -15.2%; in assay [6], 2.45%.
In the case of `NC(=O)CC1(C(=O)O)c2ccccc2-c2ccccc21`, the growth inhibition is 17.1% in assay [1]; -14.2% in assay [2]; 2.65% in assay [3]; -7.55% in assay [4]; 14.6% in assay [5]; -3.95% in assay [6].
Regarding `O=C(CSc1nc2[nH]ncc2c(=O)[nH]1)c1ccc(Cl)cc1`, the growth inhibition is -37.2% in assay [1]; -36.6% in assay [2]; -27.2% in assay [3]; 3.5% in assay [4]; 11.4% in assay [5]; -34.2% in assay [6].
`COC1(OC)C2(Cl)CCC1(Cl)C(OC(C)=O)C2` (stereo not drawn): the growth inhibition is -21.4% in assay [1]; -5% in assay [2]; 4.65% in assay [3]; 26.8% in assay [4]; -8% in assay [5]; -10.7% in assay [6].
In the case of `O=C1C=C(Nc2ccc(Cl)cc2Cl)c2ccccc2C1=O`, the growth inhibition in assay [1] is 30.2%; in assay [2], 17.7%; in assay [3], 17.2%; in assay [4], 29%; in assay [5], 27.9%; in assay [6], 37.5%.
Turning to `O=C1NCCCC1CCO` (stereo not drawn), the growth inhibition in assay [1] is -8.35%; in assay [2] it was -3.65%; in assay [3], -7.95%; in assay [4], -3.65%; in assay [5], 5.5%; in assay [6], -3.85%.
In the case of `COc1ccc2oc(=O)[nH]c2c1`, the growth inhibition in assay [1] was 5.3%; in assay [2] it was -3.95%; in assay [3], 9.9%; in assay [4], 13.1%; in assay [5] it was -6.9%; in assay [6], -4.5%.
For `CCc1n[nH]c(=O)n1/N=C/c1ccccc1O`, the growth inhibition in assay [1] was -9.2%; in assay [2] it was 3.8%; in assay [3] it was -5.75%; in assay [4], 3.4%; in assay [5], -0.35%; in assay [6], 24.6%.
`NC(=O)CCC(Nc1c2ccccc2nc2ccccc12)C(=O)O` (stereo not drawn): the growth inhibition in assay [1] is 23.1%; in assay [2] it was 3.85%; in assay [3], 15.7%; in assay [4], 28.6%; in assay [5], 1.4%; in assay [6], 48.2%.
Regarding `C1CC(CCC2CCNCC2)CCN1`, the growth inhibition in assay [1] was 1.6%; in assay [2], 1.15%; in assay [3], 4.15%; in assay [4], -13.4%; in assay [5] it was 11.7%; in assay [6], 1.55%.
Consider `CSCCC(NC(=O)OCc1ccccc1)P(=O)(O)c1ccccc1` (stereo not drawn), for which the growth inhibition was -56% in assay [1]; -41.1% in assay [2]; -34% in assay [3]; 13.2% in assay [4]; 14.8% in assay [5]; -11% in assay [6].
For the compound `COc1ccccc1NC1Oc2cc3c(cc2C(c2cc(OC)c(OC)c(OC)c2)C1C)OCO3` (stereo not drawn), the growth inhibition in assay [1] is -16.4%; in assay [2], -26.1%; in assay [3], -1.25%; in assay [4], -0.85%; in assay [5], -2.8%; in assay [6] it was -5.35%.
On to `Cc1ccc(S(=O)(=O)NCc2cccc([N+](=O)[O-])c2)cc1`, for which the growth inhibition in assay [1] is 6.25%; in assay [2], -15.8%; in assay [3], -13.6%; in assay [4], 19%; in assay [5], 18.2%; in assay [6] it was 14.8%.
Turning to `CCOC(=O)N(C)C(=C(F)F)C(F)(F)F`, the growth inhibition in assay [1] was 9.1%; in assay [2] it was -0.1%; in assay [3], 10.8%; in assay [4], 33.6%; in assay [5] it was 12.4%; in assay [6], -26.1%.
Consider `COC(=O)C(=O)C(C(=O)C(=O)Nc1ccc(C)cc1C)c1nc2ccc(Cl)cc2[nH]c1=O` (stereo not drawn), for which the growth inhibition in assay [1] is 4.35%; in assay [2] it was -21.6%; in assay [3], 9.2%; in assay [4], -23.6%; in assay [5], -22.4%; in assay [6], 7.45%.

These data come from PubChem BioAssay (NCI).
